Records with an inconclusive call do not appear. Calls of active or inactive are those of the source.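 Rule for the calls, unless noted: active = aptamer binding inhibition above 30%, about 3 SD of noise from non-fluorescent compounds; inactive = inhibition at or below 30%.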

Assay [1] can be described thus: yeast TOR pathway RPL19A-GFP modulators, primary screen, cell-based, S. cerevisiae, multiplex flow cytometry (AID 1862; in the data active = percent of DMSO control GFP below about 86%;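 note: lower values mimic rapamycin by blocking the RPL19A rise seen in DMSO cells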). Particulars: S. cerevisiae RPL19A-GFP strain, flow cytometry fluorescence, 3 h; at 10 µM; stronger effect = lower value. A general note: A flow cytometer gives signals particle by particle.
The nature of assay [2]: modulators of MEP2-GFP levels in yeast, primary screen, S. cerevisiae, multiplex flow cytometry (AID 1867;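 active = GFP response, as percent of the DMSO control, above the screen-wide mean plus 3 SD, about 139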;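 note: median GFP channel fluorescence of barcode-gated MEP2-GFP cells measured by flow cytometry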). As to conditions: S. cerevisiae MEP2-GFP strain, 3 h, at 10 µM, stronger effect = higher value, 100% means same as DMSO wells.
A short description of assay [3]: modulators of CIT2-GFP expression in yeast, primary screen, S. cerevisiae, GFP fusion, multiplex flow cytometry (AID 1870;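 active = percent response above a set limit, the screen-wide mean plus 3 SD, cut at about 130% in these data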;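 note: barcoded CIT2-GFP strain pooled with four other GFP strains with rapamycin as positive control; median GFP fluorescence per well over plate mean of DMSO wells so 100% = DMSO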). As to conditions: 3 h, at 10 µM, stronger effect = higher value.
Assay [4] in a line: modulators of LAP4-GFP expression in yeast, primary screen, S. cerevisiae, multiplex flow cytometry (AID 1873;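 active = GFP signal, as percent of the solvent control, above the screen mean plus 3 SD, about 149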). As to conditions: 3 h, at 10 µM, stronger effect = higher value.
A short description of assay [5]: modulators of AGP1-GFP expression in yeast TOR pathway, primary screen, cell-based, multiplex flow cytometry, S. cerevisiae (AID 1887;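 active = GFP signal above the screen-wide mean plus 3 SD, that is over about 124.5% of the solvent control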;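 note: AGP1-GFP fusion strain of S. cerevisiae within a five-strain barcoded multiplex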). Particulars: 3 h, at 10 µM, stronger effect = higher value.
Assay [6] is described as follows: inhibitors of CD8+ T cell-vesicle binding, pilot screen, LFA-1/ICAM-1 modulator project, MLPCN validation set, flow cytometry (AID 2523;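 active = response below a set limit, under 55% cells CD8-positive and vesicle-bound, and CD8 cells' 90th-percentile brightness under 279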;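 for vesicle binding response: mean PE anti-B7-1 fluorescence of CD8+ cells relative to row control; 100% = QL9-loaded vesicles with DMSO vehicle in the same plate row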). As to conditions: 2C mouse CD8+ T cells, at 7 µM, stronger effect = lower value; double positive events: measured here: CD8+/vesicle+ event percentage.
Assay [7] deals with Integrin beta-1 (Homo sapiens) + Integrin alpha-4 (Homo sapiens) (UniProt P13612+P05556). In words: inhibition of HUTS-21 binding to VLA-4, pilot screen, VLA-4 allosteric modulator project, U937 cells, HUTS-21 mAb, flow cytometry, validation set (AID 2674;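 active = inhibition above 50%, about 3 SD of the validation set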;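 note: antibody binding induced by the VLA-4 ligand LDV present at three times its Kd; 0% = LDV ligand with antibody and no compound and 100% = antibody without LDV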). As to conditions: HUTS-21 LIBS mAb binding, at 6.7 µM, stronger effect = higher value, binding induced by LDV ligand.
Assay [8] can be described thus: superoxide lowering in aged yeast cells, pilot screen, validation compound set (AID 2706;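 active = superoxide response below 65% of plate, a cut near 3 SD across the whole screen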;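 note: yeast exposed to compound for one week at 30 degrees C before staining; 100% = mean of all compound wells on the same plate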). As to conditions: S. cerevisiae aging, superoxide DHE fluorescence; at 10 µM; stronger effect = lower value.
The target in assay [9] is Beta-adrenergic receptor kinase 1 (Homo sapiens) (UniProt P25098). Kind of assay: GRK2 binders displacing RNA aptamer, biochemical, validation, human GRK2, bead flow cytometry (AID 488806). As to conditions: bead-bound GRK2, FAM-aptamer displacement, at 10 µM, stronger effect = higher value.
The target in assay [10] is Beta-2 adrenergic receptor (Homo sapiens) (UniProt P07550). Kind of assay: beta2AR agonists driving receptor internalization, pilot screen, cell-based, FAP fluorogen, flow cytometry, validation set (AID 504459;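 active = percent response above 42, roughly 3 SD of non-fluorescent test compounds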;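 note: agonist-driven loss of surface beta2AR via internalization measured by FAP dye flow cytometry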). As to conditions: Am2.2-beta2AR cells, FAP surface receptor flow cytometry; at 10 µM; stronger effect = higher value.
Assay [11] addresses AP-2 complex subunit beta (Homo sapiens) (UniProt P63010). In words: inhibitors of arrestin peptide binding to AP2, pilot screen, biochemical, validation set, GST-AP2 beads, flow cytometry (AID 504541;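 active = inhibition above 54%, about 3 SD of non-fluorescent compounds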;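 note: AP2 carries R879A mutation and is captured from E. coli lysate; bead-bound FITC arrestin peptide fluorescence measuring arrestin peptide binding to AP2; 0% = DMSO wells and 100% = excess unlabeled arrestin peptide control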). As to conditions: FITC arrestin peptide, at 10 µM, stronger effect = higher value, AP2 beta2 appendage fragment, R879A mutant.
Assay [12] can be described thus: yeast V-ATPase proton transport modulators, S. cerevisiae, pHLuorin, HTS validation (AID 504600; in the data active = response above about 15%;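 note: plate controls were DMSO for no effect and reference compound for full effect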). As to conditions: S. cerevisiae pHLuorin cytosolic pH, at 10 µM, stronger effect = higher value.
Assay [13] has as its system anti-desmoglein-3 scFv antibody binding to human DSG3. In words: inhibitors of anti-DSG3 scFv binding to DSG3, pilot screen, biochemical, validation compound set, bead-based, flow cytometry (AID 588368;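 active = binding below the plate cutoff, the plate median minus 3 SD, with a reading above zero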;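 note: signal is the median channel fluorescence of bead-bound GFP antibody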). As to conditions: Protein G beads, DSG3-Fc, scFv-GFP binding, at 10 µM, stronger effect = lower value.
A short description of assay [14]: inhibitors of fungal efflux pumps CDR1, CDR2, MDR1, pilot screen, validation compound set, multiplex, phenotypic (AID 588506;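 active = efflux inhibition above 0.42, the validation set average plus 4 SD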;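 note: Nile Red retained in cells so higher fluorescence means more efflux inhibition; 0 = negative control wells and 1 = enniatin B 25 µM full block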). Particulars: S. cerevisiae pump-expressing triplex, Nile Red efflux flow cytometry; at 10 µM; stronger effect = higher value; the pumps come from Candida albicans.
In assay [15] the target is ATP-binding cassette sub-family B member 6 (Homo sapiens) (UniProt Q9NP58). Kind of assay: ABCB6 transporter inhibitors, pilot screen, K562-ABCB6 cells, flow cytometry, validation set (AID 588550;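 active = inhibition above the screen-wide mean plus 3 SD, about 51%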;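 note: 0% = DMSO wells and 100% = benzethonium chloride 70 µM positive control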). As to conditions: K562-ABCB6 porphyrin accumulation, 1 h, at 10 µM, stronger effect = higher value.
A short description of assay [16]: promoters of myeloid differentiation in arrested cells, primary screen, cell-based, GFP/MAC1 double positive, flow cytometry, validation set (AID 588685;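 active = differentiation response of at least 50%, scaled between solvent and reference control, from cells with both markers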;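 note: compound exposure lasts four days before antibody staining and flow analysis; 0% = DMSO wells and 100% = 5 µM fulvestrant positive control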). Particulars: ER-HoxA9 marrow cells, stronger effect = higher value, normalized: vehicle 0, fulvestrant 100.

Chain of Beta-2 adrenergic receptor (Homo sapiens) (P07550 whole entry, looked up): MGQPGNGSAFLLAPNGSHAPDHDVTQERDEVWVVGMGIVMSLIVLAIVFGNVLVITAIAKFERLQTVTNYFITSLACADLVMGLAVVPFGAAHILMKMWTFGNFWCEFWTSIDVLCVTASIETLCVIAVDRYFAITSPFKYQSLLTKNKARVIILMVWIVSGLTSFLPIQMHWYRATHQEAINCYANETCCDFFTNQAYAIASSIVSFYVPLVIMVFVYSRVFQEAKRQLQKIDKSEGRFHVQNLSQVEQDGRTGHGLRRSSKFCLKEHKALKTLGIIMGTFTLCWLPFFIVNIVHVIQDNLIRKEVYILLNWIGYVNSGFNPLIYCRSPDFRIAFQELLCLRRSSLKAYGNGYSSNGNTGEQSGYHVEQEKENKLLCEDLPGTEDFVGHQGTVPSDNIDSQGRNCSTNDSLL
Chain of ATP-binding cassette sub-family B member 6 (Homo sapiens) (Q9NP58 whole entry, looked up): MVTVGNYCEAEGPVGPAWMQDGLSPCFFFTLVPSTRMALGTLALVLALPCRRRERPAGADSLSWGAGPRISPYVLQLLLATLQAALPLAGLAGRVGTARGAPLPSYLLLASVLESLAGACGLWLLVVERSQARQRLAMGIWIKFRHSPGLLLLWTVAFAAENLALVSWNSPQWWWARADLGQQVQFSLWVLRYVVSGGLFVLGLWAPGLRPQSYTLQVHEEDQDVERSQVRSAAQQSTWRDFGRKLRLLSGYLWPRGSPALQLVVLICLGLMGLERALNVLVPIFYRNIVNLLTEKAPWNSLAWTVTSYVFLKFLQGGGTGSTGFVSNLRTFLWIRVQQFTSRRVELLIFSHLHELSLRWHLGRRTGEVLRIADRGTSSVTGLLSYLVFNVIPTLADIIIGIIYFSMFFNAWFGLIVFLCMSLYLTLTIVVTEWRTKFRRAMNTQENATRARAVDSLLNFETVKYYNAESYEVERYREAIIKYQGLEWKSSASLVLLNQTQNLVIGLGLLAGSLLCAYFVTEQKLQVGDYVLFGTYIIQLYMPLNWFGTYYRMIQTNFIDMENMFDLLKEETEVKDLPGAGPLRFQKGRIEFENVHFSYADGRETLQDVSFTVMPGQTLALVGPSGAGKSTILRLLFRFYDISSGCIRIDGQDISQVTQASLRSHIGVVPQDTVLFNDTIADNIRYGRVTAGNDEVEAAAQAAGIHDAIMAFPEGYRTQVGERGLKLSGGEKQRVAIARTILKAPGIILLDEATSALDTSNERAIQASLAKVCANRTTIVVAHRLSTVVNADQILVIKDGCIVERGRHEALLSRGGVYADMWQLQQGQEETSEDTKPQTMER
Chain of AP-2 complex subunit beta (Homo sapiens) (P63010 whole entry, looked up, the tested form may be a part, one chain of several): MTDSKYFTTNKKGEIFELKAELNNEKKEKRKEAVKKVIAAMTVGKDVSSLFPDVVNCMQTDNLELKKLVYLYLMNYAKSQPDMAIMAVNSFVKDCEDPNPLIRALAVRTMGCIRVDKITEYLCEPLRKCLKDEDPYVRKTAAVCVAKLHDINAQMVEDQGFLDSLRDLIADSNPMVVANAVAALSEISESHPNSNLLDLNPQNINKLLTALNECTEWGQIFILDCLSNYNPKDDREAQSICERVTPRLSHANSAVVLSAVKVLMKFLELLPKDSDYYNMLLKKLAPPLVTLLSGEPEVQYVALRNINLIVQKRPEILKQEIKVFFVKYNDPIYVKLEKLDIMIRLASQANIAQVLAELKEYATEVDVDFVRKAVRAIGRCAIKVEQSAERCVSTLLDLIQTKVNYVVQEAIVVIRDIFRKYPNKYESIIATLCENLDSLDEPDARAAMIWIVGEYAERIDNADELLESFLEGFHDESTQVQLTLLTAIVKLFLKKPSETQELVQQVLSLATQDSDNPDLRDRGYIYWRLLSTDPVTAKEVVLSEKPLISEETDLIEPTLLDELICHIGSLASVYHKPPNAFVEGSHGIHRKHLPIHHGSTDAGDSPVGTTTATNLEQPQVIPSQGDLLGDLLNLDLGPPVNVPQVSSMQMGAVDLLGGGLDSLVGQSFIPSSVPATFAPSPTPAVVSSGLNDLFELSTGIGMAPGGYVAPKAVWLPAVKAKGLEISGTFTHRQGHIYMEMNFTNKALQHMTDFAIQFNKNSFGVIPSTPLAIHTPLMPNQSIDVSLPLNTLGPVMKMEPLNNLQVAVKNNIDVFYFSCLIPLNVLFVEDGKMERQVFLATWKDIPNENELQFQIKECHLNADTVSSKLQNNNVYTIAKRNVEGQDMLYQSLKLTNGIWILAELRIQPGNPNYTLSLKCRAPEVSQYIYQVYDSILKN
Chain of Beta-adrenergic receptor kinase 1 (Homo sapiens) (P25098 whole entry, looked up): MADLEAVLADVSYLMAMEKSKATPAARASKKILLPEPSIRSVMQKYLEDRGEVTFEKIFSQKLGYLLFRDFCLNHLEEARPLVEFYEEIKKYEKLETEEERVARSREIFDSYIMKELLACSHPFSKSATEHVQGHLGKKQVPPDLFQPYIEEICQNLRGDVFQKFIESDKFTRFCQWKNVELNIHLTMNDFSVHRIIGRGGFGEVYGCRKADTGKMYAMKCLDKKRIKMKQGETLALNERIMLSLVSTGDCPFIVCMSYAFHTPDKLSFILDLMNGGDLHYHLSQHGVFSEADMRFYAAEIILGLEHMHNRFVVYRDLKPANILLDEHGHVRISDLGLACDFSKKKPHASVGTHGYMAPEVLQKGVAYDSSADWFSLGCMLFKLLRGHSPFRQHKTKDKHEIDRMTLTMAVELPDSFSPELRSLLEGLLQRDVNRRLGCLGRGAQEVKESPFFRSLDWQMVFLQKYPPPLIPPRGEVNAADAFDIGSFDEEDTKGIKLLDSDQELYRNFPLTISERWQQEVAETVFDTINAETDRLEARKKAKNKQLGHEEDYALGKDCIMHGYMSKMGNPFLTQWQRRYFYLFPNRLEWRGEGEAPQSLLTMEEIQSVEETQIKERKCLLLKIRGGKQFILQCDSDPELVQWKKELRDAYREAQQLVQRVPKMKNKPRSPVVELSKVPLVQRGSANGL
Chain of Integrin beta-1 (Homo sapiens) + Integrin alpha-4 (Homo sapiens) (P05556 whole entry, looked up): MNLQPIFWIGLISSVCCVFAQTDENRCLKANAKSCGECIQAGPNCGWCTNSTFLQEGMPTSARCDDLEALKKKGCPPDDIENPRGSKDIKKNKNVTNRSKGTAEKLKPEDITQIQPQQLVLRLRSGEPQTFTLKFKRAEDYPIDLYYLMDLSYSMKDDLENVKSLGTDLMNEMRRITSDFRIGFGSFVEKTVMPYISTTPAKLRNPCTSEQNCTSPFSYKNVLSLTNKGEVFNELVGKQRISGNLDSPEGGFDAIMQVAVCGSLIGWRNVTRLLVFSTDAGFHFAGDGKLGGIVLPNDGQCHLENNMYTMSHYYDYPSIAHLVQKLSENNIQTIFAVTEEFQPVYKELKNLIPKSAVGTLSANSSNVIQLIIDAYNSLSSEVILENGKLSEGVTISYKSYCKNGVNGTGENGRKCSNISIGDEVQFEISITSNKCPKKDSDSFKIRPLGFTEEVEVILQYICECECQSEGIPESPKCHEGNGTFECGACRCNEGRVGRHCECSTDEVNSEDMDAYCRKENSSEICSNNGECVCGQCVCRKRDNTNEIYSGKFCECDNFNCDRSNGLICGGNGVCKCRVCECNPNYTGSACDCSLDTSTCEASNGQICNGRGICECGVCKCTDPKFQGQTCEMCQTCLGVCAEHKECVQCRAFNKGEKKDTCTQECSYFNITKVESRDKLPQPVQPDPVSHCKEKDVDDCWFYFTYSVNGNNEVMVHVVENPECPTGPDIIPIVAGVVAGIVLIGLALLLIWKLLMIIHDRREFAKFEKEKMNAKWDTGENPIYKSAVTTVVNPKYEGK
Chain of Integrin beta-1 (Homo sapiens) + Integrin alpha-4 (Homo sapiens) (P13612 whole entry, looked up): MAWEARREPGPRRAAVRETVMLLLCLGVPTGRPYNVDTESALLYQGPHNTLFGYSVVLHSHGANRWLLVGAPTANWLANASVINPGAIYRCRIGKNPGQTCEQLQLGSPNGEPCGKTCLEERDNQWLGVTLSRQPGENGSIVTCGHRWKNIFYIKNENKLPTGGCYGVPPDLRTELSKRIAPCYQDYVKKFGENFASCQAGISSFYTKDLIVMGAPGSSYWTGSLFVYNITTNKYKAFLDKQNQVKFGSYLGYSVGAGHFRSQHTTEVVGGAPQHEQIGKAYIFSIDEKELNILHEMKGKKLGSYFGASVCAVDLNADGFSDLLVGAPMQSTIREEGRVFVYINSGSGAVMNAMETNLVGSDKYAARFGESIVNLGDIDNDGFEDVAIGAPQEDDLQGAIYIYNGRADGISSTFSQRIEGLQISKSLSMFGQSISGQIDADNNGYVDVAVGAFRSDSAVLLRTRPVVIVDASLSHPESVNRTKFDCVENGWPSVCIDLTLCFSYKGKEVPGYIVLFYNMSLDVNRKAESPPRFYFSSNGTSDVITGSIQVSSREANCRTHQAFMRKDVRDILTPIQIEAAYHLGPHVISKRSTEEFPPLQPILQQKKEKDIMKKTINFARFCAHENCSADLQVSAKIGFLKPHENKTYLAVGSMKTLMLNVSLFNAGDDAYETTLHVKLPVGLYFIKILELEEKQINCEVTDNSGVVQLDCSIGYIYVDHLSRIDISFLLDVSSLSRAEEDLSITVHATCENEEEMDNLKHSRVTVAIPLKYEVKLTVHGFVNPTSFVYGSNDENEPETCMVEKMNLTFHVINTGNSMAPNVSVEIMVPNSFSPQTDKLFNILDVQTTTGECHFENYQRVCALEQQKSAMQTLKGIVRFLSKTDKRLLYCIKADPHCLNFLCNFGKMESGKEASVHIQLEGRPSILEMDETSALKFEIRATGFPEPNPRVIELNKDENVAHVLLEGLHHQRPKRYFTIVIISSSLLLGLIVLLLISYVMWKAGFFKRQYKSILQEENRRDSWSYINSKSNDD

With `Cc1ccc2c(c1C)NC(C(=O)O)C1CC=CC21` (stereo not given), the percent of DMSO control GFP in [1] is 102% (inactive). Moreover, the GFP response vs DMSO in assay [2] is 97.4% (inactive); in assay [4] it was 73.5% (inactive). Moreover, the percent response of DMSO control in [3] is 105% (inactive). For the same compound, the GFP response, % of DMSO in assay [5] is 88.5% (inactive). In assay [6], this compound came in with a double positive events of 60.4%. Moreover, the vesicle binding response in [6] was 121% (inactive). Further, the figures for the inhibition in assay [7], in assay [11] and in [15] were -70% (inactive), 11% (inactive) and -4% (inactive), respectively. The superoxide response (% of plate) in assay [8] was 101% (inactive). In addition, the aptamer binding inhibition in [9] is 34% (active). The response in [10] is 62.2% (active); in assay [12] it was 2.2% (inactive). Further, the binding (% of control) in assay [13] was 96.8% (inactive). The efflux inhibition (fraction of control) in [14] was 0.15 (inactive). Besides, the differentiation response in assay [16] is -4% (inactive).

`COc1cc2nc(-c3ccccc3)nc(N3CCCC3)c2cc1OC`: in assay [1], the percent of DMSO control GFP is 104% (inactive). Also, the results for the GFP response vs DMSO in assay [2] and in assay [4] were 98.3% (inactive) and 82.2% (inactive), respectively. Further, the percent response of DMSO control in assay [3] was 107% (inactive). Moreover, in [5], the GFP response, % of DMSO was 104% (inactive). The compound further returned a double positive events in [6] of 68.2%. In [6], the vesicle binding response is 459% (inactive). Further, the inhibition was -36.8% (inactive) in assay [7], -3.58% (inactive) in assay [11] and 11% (inactive) in assay [15]. For the same compound, the superoxide response (% of plate) in assay [8] was 85.3% (inactive). Further, the aptamer binding inhibition in [9] was 6% (inactive). The values for the response in assay [10] and in [12] were -10% (inactive) and 2.32% (inactive), respectively. For the same compound, in assay [13], the binding (% of control) is 98.2% (inactive). In addition, the efflux inhibition (fraction of control) in assay [14] was -0.07 (inactive). In assay [16], the differentiation response was -1.71% (inactive).

With `N/C(=N\OC(=O)CCCOc1ccc(Cl)cc1Cl)c1ccccn1`, the percent of DMSO control GFP in [1] was 103% (inactive). The GFP response vs DMSO in assay [2] is 110% (inactive); in [4], 107% (inactive). Moreover, in assay [3], the percent response of DMSO control was 93.9% (inactive). For the same compound, the GFP response, % of DMSO in assay [5] is 86.8% (inactive). The double positive events in [6] stood at 59.3%. The vesicle binding response in [6] is 11.6% (inactive). For the same compound, the figures for the inhibition in assay [7], in assay [11] and in [15] were 9.71% (inactive), -27.4% (inactive) and 7% (inactive), respectively. Further, the superoxide response (% of plate) in assay [8] is 106% (inactive). For the same compound, in assay [9], the aptamer binding inhibition was 0% (inactive). Moreover, the results for the response in assay [10] and in assay [12] were 2.49% (inactive) and -2.42% (inactive), respectively. The binding (% of control) in assay [13] is 105% (inactive). Further, the efflux inhibition (fraction of control) in [14] was -0.12 (inactive). Moreover, the differentiation response in [16] is -5.68% (inactive).

With `O=c1oc2c(CN3CCCCC3)c(O)ccc2c2c1CCCCC2`, the percent of DMSO control GFP in assay [1] was 102% (inactive). Besides, the figures for the GFP response vs DMSO in [2] and in [4] were 102% (inactive) and 107% (inactive), respectively. In assay [3], the percent response of DMSO control is 102% (inactive). The GFP response, % of DMSO in assay [5] is 107% (inactive). In assay [6], this compound returned a double positive events of 59.1%. In addition, the vesicle binding response in assay [6] is 136% (inactive). Moreover, the values for the inhibition in [7], in assay [11] and in assay [15] were 6.95% (inactive), -7.24% (inactive) and 4% (inactive), respectively. The superoxide response (% of plate) in assay [8] is 102% (inactive). The aptamer binding inhibition in assay [9] was 1% (inactive). Also, the response was -8.88% (inactive) in [10] and 3.83% (inactive) in assay [12]. Besides, the binding (% of control) in assay [13] is 96.4% (inactive). Besides, the efflux inhibition (fraction of control) in [14] was -0.16 (inactive). Also, the differentiation response in assay [16] is 8.59% (inactive).

In the case of `Nc1nc(SCc2ccc([N+](=O)[O-])cc2)c2ncn(C3OC(CO)C(O)C3O)c2n1` (stereo not given), the percent of DMSO control GFP in assay [1] was 108% (inactive). Besides, the GFP response vs DMSO in assay [2] was 99.7% (inactive); in [4], 100% (inactive). For the same compound, the percent response of DMSO control in assay [3] was 106% (inactive). For the same compound, the GFP response, % of DMSO in assay [5] was 107% (inactive). Further, the double positive events in [6] was determined as 63.2%. Besides, the vesicle binding response in [6] was 169% (inactive). Also, the inhibition in assay [7] is 8.29% (inactive); in assay [11], 14.6% (inactive); in assay [15], 2% (inactive). For the same compound, the superoxide response (% of plate) in [8] is 105% (inactive). The aptamer binding inhibition in [9] was 0% (inactive). In addition, the results for the response in assay [10] and in assay [12] were -15.6% (inactive) and 0.04% (inactive), respectively. The binding (% of control) in assay [13] is 98.1% (inactive). Further, the efflux inhibition (fraction of control) in [14] is -0.07 (inactive). The differentiation response in assay [16] was -7.5% (inactive).

The term inhibition denotes the change of the read-out against control, counted positive when it falls.

The values above are taken from PubChem BioAssay.
